Test systems include SK-MEL-2 melanoma; EKVX NSCLC; SN12C renal; UO-31 renal; TK-10 renal; ACHN renal; A498 renal; CCRF-CEM leukemia; MOLT-4 leukemia.
Assay in all cases: NCI-60 one-dose screen, 48 h (100 = growth as untreated, 0 = no growth, -100 = all killed)
Holding throughout (conditions): 10 µM unless noted

Compounds without any hit were thinned out: in the full panel of roughly 83,000, 20% have a hit.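 The endpoint reported here, percent growth, reads 100 for growth as untreated, 0 for no net growth and -100 for all cells dead.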 A number with no mark means an inactive call. The source made the active and inactive calls. The calls were made as follows: active = growth percent below 10; inactive = the rest.

On to `Cc1nc2sc(C(=O)Nc3ccc(Cl)cc3)c(N)c2cc1C(O)c1ccccc1` (stereo not drawn), for which the growth is 56.6% in the assay on SK-MEL-2 melanoma; 44.2% in the assay with EKVX NSCLC; 40.6% in the assay on SN12C renal; 47.9% in the assay on UO-31 renal; 60.3% with TK-10 renal; 33.4% in the assay on ACHN renal. The growth is 13.5% with A498 renal, 13.4% in the assay on CCRF-CEM leukemia and 17.8% with MOLT-4 leukemia.

In the case of `COc1cc(Nc2ncccc2NC(=O)c2cn(Cc3cccc(Oc4ccccc4)c3)nn2)cc(OC)c1`, the growth is 95.7% in the assay with SK-MEL-2 melanoma; 75% in the assay on EKVX NSCLC; 84.2% in the assay with SN12C renal; 50.7% with UO-31 renal; 100% in the assay with TK-10 renal; 86.1% with ACHN renal. Besides, the growth in the assay with A498 renal is 76.2%; in the assay with CCRF-CEM leukemia it was 84.5%; in the assay with MOLT-4 leukemia it was 59.6%.

As to `C/C(=N\O)C(=O)NCCCCCC(=O)Nc1ccccc1`, the growth was 110% in the assay on SK-MEL-2 melanoma; 98.2% in the assay on EKVX NSCLC; 98.5% in the assay with SN12C renal; 90.3% in the assay with UO-31 renal; 89.6% in the assay on TK-10 renal; 109% in the assay on ACHN renal. The growth with A498 renal is 90.2%; in the assay on CCRF-CEM leukemia, 101%; in the assay with MOLT-4 leukemia, 101%.

For the molecule `COc1ccc(/C=C/C(=O)c2cc3c(N)c(C(=O)Nc4ccccc4C)sc3nc2C)cc1`, the growth with SK-MEL-2 melanoma was 14.5%; with EKVX NSCLC, 43.3%; in the assay with SN12C renal, 26.4%; in the assay with UO-31 renal it was 40.4%; in the assay with TK-10 renal, 32%; in the assay with ACHN renal, 38.7%. The growth in the assay with A498 renal is 16.7%; in the assay with CCRF-CEM leukemia, 16.4%; in the assay on MOLT-4 leukemia, 27.6%.

Regarding `CN(C)Cc1ccc(C(=O)Nc2ccc3ncnc(Nc4ccc(Oc5cccc(F)c5)c(Cl)c4)c3c2)cc1`, the growth was -27.1% (active) in the assay on SK-MEL-2 melanoma; 35.5% in the assay with EKVX NSCLC; 11.4% with SN12C renal; 16% in the assay with UO-31 renal; 1.66% (active) in the assay on TK-10 renal; -85.8% (active) with ACHN renal. Further, the growth in the assay with CCRF-CEM leukemia was -0.132% (active); in the assay on MOLT-4 leukemia, -13.2% (active).

Regarding `COC(=O)Cc1nc(C#N)c(N(C)C)o1`, the growth in the assay with SK-MEL-2 melanoma was 89.4%; in the assay on EKVX NSCLC, 116%; in the assay with SN12C renal it was 90.3%; in the assay with UO-31 renal, 82.4%; with TK-10 renal, 93.3%; with ACHN renal, 101%. Also, the growth is 125% in the assay on A498 renal, 92.9% in the assay on CCRF-CEM leukemia and 97.6% with MOLT-4 leukemia.

`O=C(CCCCl)NNc1nccc(Nc2ccc(S(=O)(=O)Nc3ccncc3)cc2)n1`: the growth in the assay with SK-MEL-2 melanoma was 92.7%; in the assay on EKVX NSCLC, 105%; with SN12C renal it was 102%; in the assay with UO-31 renal it was 92.2%; in the assay with TK-10 renal it was 85.8%; in the assay with ACHN renal it was 104%. Further, the growth in the assay on A498 renal is 110%; in the assay on CCRF-CEM leukemia, 116%; with MOLT-4 leukemia, 112%.

As to `COc1cc(N2C(=O)[C@H](c3ccccc3)C2c2ccc(SC)cc2)cc(OC)c1OC` (stereo partly drawn), the growth was 31.1% in the assay with SK-MEL-2 melanoma; 33.7% with EKVX NSCLC; 24.3% with SN12C renal; 32.5% in the assay with UO-31 renal; 50.9% in the assay on TK-10 renal; 30.2% with ACHN renal. Also, the growth in the assay on A498 renal was -4.14% (active); with CCRF-CEM leukemia it was 5.22% (active); in the assay on MOLT-4 leukemia it was 2.92% (active).

As to `C#CCOc1ccc2ncnc(Nc3cccc(NC(=O)CCl)c3)c2c1`, the growth in the assay on SK-MEL-2 melanoma is 69.7%; in the assay with EKVX NSCLC, 92.9%; in the assay on SN12C renal, 69.4%; in the assay with UO-31 renal it was 59.5%; with TK-10 renal it was 73.4%; in the assay with ACHN renal, 65.8%. Besides, the growth in the assay with A498 renal is 89.1%; in the assay on CCRF-CEM leukemia it was 16.1%; in the assay on MOLT-4 leukemia, 18.1%.

Turning to `O=C1NC(=C(Cl)Cl)/C(=N/S(=O)(=O)NCCc2c[nH]c3ccccc23)N1`, the growth in the assay on SK-MEL-2 melanoma is 46.2%; in the assay on EKVX NSCLC it was 101%; in the assay on SN12C renal it was 35.2%; in the assay on UO-31 renal it was 71.6%; in the assay with TK-10 renal, 109%; with ACHN renal, 88.4%. The growth was 71.5% with A498 renal and 7.47% (active) with CCRF-CEM leukemia.

Turning to `Oc1c(CN2CCCC2)cc(COCc2ccccc2)c2cccnc12`, the growth in the assay with SK-MEL-2 melanoma is 19.2%; with EKVX NSCLC it was 31.7%; in the assay with SN12C renal, 27.9%; with UO-31 renal, -1.58% (active); in the assay with TK-10 renal, 10.7%; in the assay with ACHN renal, 6.14% (active). The figures for the growth in the assay on A498 renal, with CCRF-CEM leukemia and with MOLT-4 leukemia were 19.3%, 6.37% (active) and 9.79% (active), respectively.

Regarding `O=C(O)CCCc1cnc2c3sccc3nc(SCc3c(Cl)cccc3Cl)n12`, the growth in the assay on SK-MEL-2 melanoma was 20.6%; in the assay on EKVX NSCLC, 63%; with SN12C renal it was 57.2%; with UO-31 renal it was 49%; in the assay with TK-10 renal it was 65.3%; with ACHN renal it was 61.1%. Further, the growth in the assay with CCRF-CEM leukemia is 31.2%; with MOLT-4 leukemia, 50.5%.

As for `COc1cccc(Nc2ccnc3[nH]c4ccc([N+](=O)[O-])cc4c23)c1`, the growth was 40.2% in the assay with SK-MEL-2 melanoma; 31.6% in the assay on EKVX NSCLC; 65.2% with SN12C renal; 44.4% in the assay with UO-31 renal; 66.6% in the assay with TK-10 renal; 45.2% in the assay with ACHN renal. Further, the growth is 43.5% in the assay with A498 renal, 42% in the assay with CCRF-CEM leukemia and 48.7% in the assay with MOLT-4 leukemia.

As for `CC(=O)c1c(Nc2ccc(F)c(F)c2F)[nH]c2c(F)cc(F)cc2c1=O`, the growth with SK-MEL-2 melanoma was -52.6% (active); in the assay with EKVX NSCLC, 9.73% (active); in the assay on SN12C renal, 1.04% (active); with UO-31 renal it was 4.44% (active); in the assay on TK-10 renal it was 12.7%; in the assay with ACHN renal it was 0.167% (active). The growth in the assay on A498 renal is -33.4% (active); in the assay on CCRF-CEM leukemia, 6.3% (active); in the assay with MOLT-4 leukemia, -3.98% (active).

These data come from PubChem BioAssay (NCI).
